Assay outcomes deposited in PubChem BioAssay by The Scripps Research Institute Molecular Screening Center.
TTR transcr act: activators of transthyretin transcription; SH-SY5Y TTR promoter Gaussia luciferase, luminescence; 100% = recombinant luciferase protein wells; activation, % at 16.7 µM; hit rate 1.3% among 92,000;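 active = activation above the mean of all tested compounds plus 3 SD, cut at about 9.5% in these data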;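 note: cells exposed to compounds for one day before reading; 0% = median of all test compound wells on the plate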
TTR inh HuH7: counter-screen for TTR activators: TTR transcription inhibitors in HuH7 cells; shares compounds with TTR transcr act; HuH7 TTR promoter-Gaussia luciferase reporter, luminescence; inhibition, % at 16.7 µM; hit rate 4% among 1,100; AID 1117279;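 active = average inhibition above the solvent-only control wells' mean plus 3 SD, cut at about 15% in these data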;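 note: 0% = cells with DMSO only and 100% = cells with inhibitor control FD; inhibitors lower well luminescence so higher value means more inhibition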
TTR act confirm: human TTR transcription activation, confirmation; shares compounds with TTR transcr act; SHSY5Y TTR promoter Gaussia luciferase, luminescence; 100% = purified Lucia enzyme wells, no cells; activation, % at 16.7 µM; 1,100 tested, under 10 active; AID 1117280;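 active = mean activation above a set limit taken from the earlier primary screen, cut at about 11% in these data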;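 note: 0% = DMSO-treated cells and 100% = recombinant Lucia luciferase without cells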
The depositor's hits bear a star. Many of the other results were omitted from the sample, so hits are more common in it than they were.

SMILES | TTR transcr act | others
COC(=O)C1=C(c2ccc(F)cc2OCc2ccccc2)C[C@@H]2CC[C@H]1N2C(=O)NCc1ccco1 | 14.6* | TTR inh HuH7=-4.9;TTR act confirm=0.7
COC(=O)C1=C(c2ccc(OC(F)(F)F)cc2)C[C@@H]2CC[C@H]1N2C(=O)NCC1CC1 | -1.4
O=C(Nc1ccc(Cl)c(Cl)c1)c1ccco1 | -2.2
CC(=O)Nc1ccc(C=C2C(=O)NC(=O)NC2=O)cc1 | -0.3
O=C(/C=C/c1ccc2c(c1)OCO2)c1c(O)n(CCC2=CCCCC2)c(=O)[nH]c1=O | 1.2
COC(=O)C1=C(c2ccc(F)cc2OCc2ccccc2)C[C@@H]2CC[C@H]1N2C(=O)NCc1ccccc1 | -2.6
COc1ccc(Cn2c(N)c(C(=O)NCc3ccco3)c3nc4ccccc4nc32)cc1OC | 2.8
COCCOC(=O)C1=C(N)OC(C)=C(C(=O)OC)C12C(=O)Nc1ccccc12 (stereo not drawn) | 0.9
CCOC(=O)C1=C(N)Oc2c(c(=O)oc3ccccc23)C12C(=O)N(C)c1ccccc12 (stereo not drawn) | 1.6
Cn1c(O)c(C(=O)c2ccccc2F)c(=O)n(C)c1=O | -0.6
CN1C(=O)C(Cc2ccsc2)C(=O)N(C)C1=O | 12.3* | TTR inh HuH7=-8.0;TTR act confirm=-0.2
Cc1cc(OCC(=O)N2C[C@H]3C[C@@H](C2)c2cccc(=O)n2C3)c2c(C)c(C)c(=O)oc2c1 | 3.9
C[C@H]1[C@@H](c2ccccc2)O[C@@H](c2ccccc2Br)N1C | 10.7* | TTR inh HuH7=-7.9;TTR act confirm=0.0
CCc1cccc(CC)c1N(COC)C(=O)CCl | -0.2
CN1CC[C@]23c4c5ccc(OC6OC(C(=O)O)[C@@H](O)C(O)[C@H]6O)c4OC2C(O)C=CC3[C@H]1C5 (stereo partly drawn) | -0.8
Cc1cccc(-n2c(O)c(/C=C/C=Nc3ccccc3)c(=O)[nH]c2=O)c1 | 1.8
CN1C2CCC1CC(=NO)C2 | 26.5* | TTR inh HuH7=-10.4;TTR act confirm=-0.3
COC(=O)C1=C(c2ccc(OC(F)(F)F)cc2)C[C@@H]2CC[C@H]1N2C(=O)NCCO | 1.6
C=CCn1c(O)c(C(C)=NCCCn2ccnc2)c(=O)[nH]c1=O | -1.0
CN1C(=O)C(Cc2ccccc2)C(=O)N(C)C1=O | 0.3
OCCN1C2CCC1CC(O)(c1ccc(F)cc1)C2 (stereo not drawn) | 1.8
COc1ccc(CN2C(=O)NC(=O)/C(=C/c3ccc(OC)c(OC)c3OC)C2=O)cc1 | 1.6
C=CCn1c(O)c(C(CC)=Nc2cccc(C(F)(F)F)c2)c(=O)[nH]c1=O | 0.5
C[C@]12CCC(=O)C[C@H]1CC[C@@H]1[C@@H]2CC[C@]2(C)C(=O)CC[C@@H]12 | -0.5
CCN1C(=O)NC(=O)/C(=C\c2cn(CC(=O)N3CCCC3)c3ccccc23)C1=O | -1.8
SMILES | TTR transcr act | others
CCCCn1c(O)c(C(=O)/C=C/c2ccc3c(c2)OCO3)c(=O)[nH]c1=O | 21.1* | TTR inh HuH7=15.2*;TTR act confirm=0.9
C1=C(c2c[nH]c3ccccc23)CCNC1 | 4.3
COc1cc2occc2c2oc(=O)ccc12 | 4.8
C=CCCC1(C2=CCCCC2)C(=O)NC(=O)NC1=O | 4.5
CC1CCCN(C(=O)CN2C3CCC2CC(O)(c2ccc(F)cc2)C3)C1 (stereo not drawn) | 0.2
CCC(=NCCCn1ccnc1)c1c(O)n(-c2ccc(OC)cc2)c(=O)[nH]c1=O | 16.6* | TTR inh HuH7=-9.6;TTR act confirm=0.7
O=c1c(/C=N/N2CCOCC2)c(O)n(-c2ccccc2)c(=S)n1-c1ccccc1 | -0.3
C=CCn1c(O)c(C(CC)=NCc2ccc3c(c2)OCO3)c(=O)[nH]c1=O | -0.8
CCC(=NCc1cccnc1)c1c(O)n(-c2ccccc2)c(=O)[nH]c1=O | 1.6
Cc1ccc(NP(=O)(Oc2ccccc2)Oc2ccccc2)cc1 | 0.5
Cc1ccc(-n2c(C)cc(/C=C3/C(=O)NC(=O)N(C)C3=O)c2C)cc1 | 1.2
CC(C)N1C(=O)NC(=O)C2(Cc3cc([N+](=O)[O-])ccc3N(C)C2c2ccccc2)C1=O (stereo not drawn) | 0.1
CCCC(=O)NC1=C(N2CC2)C(=O)C(NC(=O)CCC)=C(N2CC2)C1=O | 10.8* | TTR inh HuH7=53.1*;TTR act confirm=-2.7
c1cc(OCCN2CC2)ccn1 | 10.3* | TTR inh HuH7=0.9;TTR act confirm=-0.3
O=C(NC12CC3CC(CC(C3)C1)C2)OC1CN2CCC1CC2 (stereo not drawn) | 12.8* | TTR inh HuH7=-14.7;TTR act confirm=0.2
CC(C)(C)C1(CCO)C(=O)NC(=S)NC1=O | -0.2
Cc1ccc(-n2c(O)c(/C=N/NC(=O)c3ccncc3)c(=O)[nH]c2=O)cc1 | -1.9
CCn1c(C)c(C(=O)O)c2cc(OC)ccc21 | -1.3
C[C@]12CCC(=O)C=C1CC[C@@H]1[C@@H]2CC[C@@]2(C)[C@H]1CC[C@]2(C)O | 3.1
O=C(N/N=C/c1c(O)n(Cc2ccc(F)cc2)c(=S)[nH]c1=O)c1ccncc1 | 0.3
